The results in this text go back to PMC7862700, “An all-to-all approach to the identification of sequence-specific readers for epigenetic DNA modifications on cytosine”.

Common to all, as to experiment: DAPPL (digital affinity profiling via proximity ligation, sequencing); 10 mM Tris-HCl pH 7.5, 50 mM NaCl, 1 mM DTT, 4% glycerol, room temperature, 30 min; GST-TFs on glutathione beads, 16-mer random dsDNA library, 0.1% formaldehyde crosslink after washing; high values mean tight binding
One assay has as its target T1, FEV (Homo sapiens, UniProt Q99581 1-238).
T1 sequence: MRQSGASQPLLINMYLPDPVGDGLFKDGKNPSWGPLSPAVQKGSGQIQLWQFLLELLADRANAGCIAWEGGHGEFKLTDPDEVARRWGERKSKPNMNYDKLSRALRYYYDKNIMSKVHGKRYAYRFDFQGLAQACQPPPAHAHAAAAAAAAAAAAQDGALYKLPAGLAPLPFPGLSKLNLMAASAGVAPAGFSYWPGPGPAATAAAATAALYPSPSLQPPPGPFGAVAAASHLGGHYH
As to conditions: protein: recombinant; tags: N-terminal GST; dsDNA, one strand shown. In a few lines:
(§1)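 Pools were built from human transcription factors expressed in yeast as GST fusions, captured on glutathione beads and DNA-barcoded, along with a tag-only sample. Incubation with 200 nmole of a 16-mer random double-stranded DNA library lasted 30 min at room temperature in Tris/NaCl/DTT/glycerol buffer, and was followed by washing, 0.1% formaldehyde crosslinking, proximity ligation, PCR amplification and Illumina NextSeq500 sequencing. Binding signal is the quotient of each hexamer's read frequency for a factor and its frequency for the tag-only sample.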

In a further assay the target is ETV5 (Homo sapiens, UniProt P41161 1-510). As to conditions: protein: recombinant; tags: N-terminal GST; dsDNA, one strand shown. In a few lines: as §1
The target in a further assay is HSF1 (Homo sapiens, UniProt Q00613 1-529). As to conditions: protein: recombinant; tags: N-terminal GST; chain copies: 3; dsDNA, one strand shown. Summed up:
as §1

The target in the next assay is T2, SPIC (Homo sapiens, UniProt Q8N5J4 1-248).
T2 sequence: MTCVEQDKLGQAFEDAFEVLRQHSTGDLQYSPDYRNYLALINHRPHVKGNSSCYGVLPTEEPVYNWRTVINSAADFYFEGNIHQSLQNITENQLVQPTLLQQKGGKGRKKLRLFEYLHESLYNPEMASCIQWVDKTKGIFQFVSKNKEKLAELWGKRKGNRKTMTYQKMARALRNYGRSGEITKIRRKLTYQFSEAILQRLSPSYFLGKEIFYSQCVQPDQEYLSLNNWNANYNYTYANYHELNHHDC
The conditions noted are these: protein: recombinant; tags: N-terminal GST; dsDNA, one strand shown. Summed up: as §1

A further assay addresses ELF4 (Homo sapiens, UniProt Q99607 1-663). The conditions noted are these: protein: recombinant; tags: N-terminal GST; dsDNA, one strand shown. Summed up: as §1
The next assay concerns the target T3, ELK4 (Homo sapiens, UniProt P28324-2 1-405).
T3 sequence: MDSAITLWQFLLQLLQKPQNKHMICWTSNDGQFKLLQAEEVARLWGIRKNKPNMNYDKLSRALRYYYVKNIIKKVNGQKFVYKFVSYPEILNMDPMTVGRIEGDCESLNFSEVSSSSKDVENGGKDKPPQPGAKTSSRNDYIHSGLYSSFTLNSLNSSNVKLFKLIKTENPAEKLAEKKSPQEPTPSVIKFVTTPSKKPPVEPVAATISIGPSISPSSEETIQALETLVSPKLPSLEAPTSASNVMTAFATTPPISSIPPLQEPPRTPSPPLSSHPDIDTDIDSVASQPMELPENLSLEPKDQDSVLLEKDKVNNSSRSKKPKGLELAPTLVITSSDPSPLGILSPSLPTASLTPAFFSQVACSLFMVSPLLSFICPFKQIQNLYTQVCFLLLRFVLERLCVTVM
As to conditions: protein: recombinant; tags: N-terminal GST; dsDNA, one strand shown. In a few lines: as §1

For the next assay, the target named is T4, ETV2 (Homo sapiens, UniProt O00321 1-342).
T4 sequence: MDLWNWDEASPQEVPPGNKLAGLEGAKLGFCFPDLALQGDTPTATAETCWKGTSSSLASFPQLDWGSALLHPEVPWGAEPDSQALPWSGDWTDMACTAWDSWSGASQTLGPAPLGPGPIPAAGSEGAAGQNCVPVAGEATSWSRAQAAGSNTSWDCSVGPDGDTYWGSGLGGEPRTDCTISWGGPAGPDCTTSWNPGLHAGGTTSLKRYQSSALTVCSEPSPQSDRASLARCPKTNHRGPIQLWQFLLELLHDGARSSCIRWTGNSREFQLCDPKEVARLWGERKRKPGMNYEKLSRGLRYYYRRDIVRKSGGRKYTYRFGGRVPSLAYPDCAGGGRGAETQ
As to conditions: protein: recombinant; tags: N-terminal GST; dsDNA, one strand shown. In a few lines:
as §1

The next assay addresses T5, ELF3 (Homo sapiens, UniProt P78545 1-371).
T5 sequence: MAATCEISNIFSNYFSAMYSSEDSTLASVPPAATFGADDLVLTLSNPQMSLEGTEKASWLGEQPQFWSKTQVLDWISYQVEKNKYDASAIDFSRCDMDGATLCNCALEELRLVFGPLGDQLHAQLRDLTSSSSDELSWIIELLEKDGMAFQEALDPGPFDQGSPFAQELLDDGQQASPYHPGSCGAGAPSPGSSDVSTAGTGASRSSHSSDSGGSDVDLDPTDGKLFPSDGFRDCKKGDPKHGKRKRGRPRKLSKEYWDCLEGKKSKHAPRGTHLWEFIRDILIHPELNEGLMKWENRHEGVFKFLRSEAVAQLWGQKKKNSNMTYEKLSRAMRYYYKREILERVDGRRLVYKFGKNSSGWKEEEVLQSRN
As to conditions: protein: recombinant; tags: N-terminal GST; dsDNA, one strand shown. Summed up: as §1

The target of a further assay is CRX (Homo sapiens, UniProt O43186 1-299). As to conditions: protein: recombinant; tags: N-terminal GST; dsDNA, one strand shown. Summed up:
as §1

The target of a further assay is ETV1 (Homo sapiens, UniProt P50549 1-477). As to conditions: protein: recombinant; tags: N-terminal GST; dsDNA, one strand shown. Summed up: as §1
A further assay deals with T6, ERF (Homo sapiens, UniProt P50548 1-548).
T6 sequence: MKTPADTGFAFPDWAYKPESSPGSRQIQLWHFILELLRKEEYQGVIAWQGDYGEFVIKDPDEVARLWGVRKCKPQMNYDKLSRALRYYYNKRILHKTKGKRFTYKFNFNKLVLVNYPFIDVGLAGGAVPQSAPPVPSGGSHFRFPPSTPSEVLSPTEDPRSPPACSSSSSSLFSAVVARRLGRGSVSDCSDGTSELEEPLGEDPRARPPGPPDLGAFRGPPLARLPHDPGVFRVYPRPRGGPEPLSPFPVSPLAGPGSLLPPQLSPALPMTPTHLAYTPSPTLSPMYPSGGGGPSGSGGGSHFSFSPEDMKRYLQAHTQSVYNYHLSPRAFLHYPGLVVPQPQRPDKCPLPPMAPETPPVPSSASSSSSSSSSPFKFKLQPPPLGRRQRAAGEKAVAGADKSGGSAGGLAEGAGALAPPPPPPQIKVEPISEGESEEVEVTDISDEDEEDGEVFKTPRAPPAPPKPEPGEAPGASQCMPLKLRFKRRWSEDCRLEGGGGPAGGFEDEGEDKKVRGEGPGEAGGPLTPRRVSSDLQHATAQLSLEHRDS
As to conditions: protein: recombinant; tags: N-terminal GST; dsDNA, one strand shown. Summed up: as §1

The target of a further assay is T7, ETV3L (Homo sapiens, UniProt Q6ZN32 1-361).
T7 sequence: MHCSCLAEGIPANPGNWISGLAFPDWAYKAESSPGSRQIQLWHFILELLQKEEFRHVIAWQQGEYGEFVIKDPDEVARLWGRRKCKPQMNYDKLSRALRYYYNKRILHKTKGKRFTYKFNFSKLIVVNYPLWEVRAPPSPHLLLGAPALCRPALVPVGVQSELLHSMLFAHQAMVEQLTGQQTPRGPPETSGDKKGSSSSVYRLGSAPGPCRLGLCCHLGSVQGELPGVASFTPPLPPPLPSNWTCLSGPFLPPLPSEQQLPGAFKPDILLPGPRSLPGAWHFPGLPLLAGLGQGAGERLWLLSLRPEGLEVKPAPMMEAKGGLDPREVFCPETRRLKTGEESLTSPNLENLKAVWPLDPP
As to conditions: protein: recombinant; tags: N-terminal GST; dsDNA, one strand shown. In a few lines: as §1

A further assay concerns the target T8, ETS2 (Homo sapiens, UniProt P15036 1-469).
T8 sequence: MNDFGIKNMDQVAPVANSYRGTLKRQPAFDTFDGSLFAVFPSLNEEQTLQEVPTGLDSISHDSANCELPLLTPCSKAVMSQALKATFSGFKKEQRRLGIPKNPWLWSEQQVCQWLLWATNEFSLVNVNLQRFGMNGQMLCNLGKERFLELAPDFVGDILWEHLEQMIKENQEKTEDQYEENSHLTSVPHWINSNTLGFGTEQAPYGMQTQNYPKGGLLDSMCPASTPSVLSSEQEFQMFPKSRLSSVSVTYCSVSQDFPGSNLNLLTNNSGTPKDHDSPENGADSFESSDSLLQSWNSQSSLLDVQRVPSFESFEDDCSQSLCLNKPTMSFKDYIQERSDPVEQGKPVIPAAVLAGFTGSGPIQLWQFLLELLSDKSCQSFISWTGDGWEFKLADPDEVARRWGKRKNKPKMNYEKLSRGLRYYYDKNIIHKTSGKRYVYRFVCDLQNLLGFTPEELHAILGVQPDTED
As to conditions: protein: recombinant; tags: N-terminal GST; dsDNA, one strand shown. Summed up: as §1

The target in the next assay is T9, SPDEF (Homo sapiens, UniProt O95238 1-335).
T9 sequence: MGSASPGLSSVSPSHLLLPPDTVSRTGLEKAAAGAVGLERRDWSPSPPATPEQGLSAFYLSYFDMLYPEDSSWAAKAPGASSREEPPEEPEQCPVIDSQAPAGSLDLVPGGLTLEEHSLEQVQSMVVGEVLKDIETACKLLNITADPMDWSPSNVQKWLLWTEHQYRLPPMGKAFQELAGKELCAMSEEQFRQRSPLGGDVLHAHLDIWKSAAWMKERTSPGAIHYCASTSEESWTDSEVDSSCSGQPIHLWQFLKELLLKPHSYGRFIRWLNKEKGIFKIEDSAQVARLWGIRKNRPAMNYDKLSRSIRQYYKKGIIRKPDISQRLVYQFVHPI
As to conditions: protein: recombinant; tags: N-terminal GST; dsDNA, one strand shown. Summed up: as §1

A further assay has as its target T10, ETV7 (Homo sapiens, UniProt Q9Y603 1-341).
T10 sequence: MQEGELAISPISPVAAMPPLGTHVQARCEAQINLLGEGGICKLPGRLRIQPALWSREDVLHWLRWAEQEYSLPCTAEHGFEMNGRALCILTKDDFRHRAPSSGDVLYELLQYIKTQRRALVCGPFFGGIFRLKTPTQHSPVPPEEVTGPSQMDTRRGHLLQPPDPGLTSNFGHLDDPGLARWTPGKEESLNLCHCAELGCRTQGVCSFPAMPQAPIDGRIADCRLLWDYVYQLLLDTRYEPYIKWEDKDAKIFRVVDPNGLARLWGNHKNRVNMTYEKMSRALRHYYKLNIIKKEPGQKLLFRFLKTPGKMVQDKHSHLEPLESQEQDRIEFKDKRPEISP
As to conditions: protein: recombinant; tags: N-terminal GST; dsDNA, one strand shown. Summed up:
as §1

Another assay addresses T11, ELF5 (Homo sapiens, UniProt Q9UKW6-2 1-255).
T11 sequence: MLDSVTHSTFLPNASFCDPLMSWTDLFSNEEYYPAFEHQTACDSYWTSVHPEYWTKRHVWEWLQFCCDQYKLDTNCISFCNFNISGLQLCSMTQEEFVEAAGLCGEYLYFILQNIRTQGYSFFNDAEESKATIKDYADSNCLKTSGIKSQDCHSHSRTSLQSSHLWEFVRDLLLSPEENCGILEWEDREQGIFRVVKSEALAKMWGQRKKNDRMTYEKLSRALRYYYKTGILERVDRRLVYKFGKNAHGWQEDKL
As to conditions: protein: recombinant; tags: N-terminal GST; dsDNA, one strand shown. In a few lines:
as §1

The next assay concerns the target T12, ETV3 (Homo sapiens, UniProt P41162-2 1-143).
T12 sequence: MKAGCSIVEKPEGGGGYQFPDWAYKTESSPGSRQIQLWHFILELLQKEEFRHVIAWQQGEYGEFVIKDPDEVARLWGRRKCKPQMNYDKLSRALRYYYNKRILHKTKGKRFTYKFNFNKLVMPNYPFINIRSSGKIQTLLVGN
As to conditions: protein: recombinant; tags: N-terminal GST; dsDNA, one strand shown. Summed up:
as §1

In a further assay the target is ETV6 (Homo sapiens, UniProt P41212 1-452). As to conditions: protein: recombinant; tags: N-terminal GST; dsDNA, one strand shown. Summed up: as §1
ETV6, sequence (P41212 whole entry): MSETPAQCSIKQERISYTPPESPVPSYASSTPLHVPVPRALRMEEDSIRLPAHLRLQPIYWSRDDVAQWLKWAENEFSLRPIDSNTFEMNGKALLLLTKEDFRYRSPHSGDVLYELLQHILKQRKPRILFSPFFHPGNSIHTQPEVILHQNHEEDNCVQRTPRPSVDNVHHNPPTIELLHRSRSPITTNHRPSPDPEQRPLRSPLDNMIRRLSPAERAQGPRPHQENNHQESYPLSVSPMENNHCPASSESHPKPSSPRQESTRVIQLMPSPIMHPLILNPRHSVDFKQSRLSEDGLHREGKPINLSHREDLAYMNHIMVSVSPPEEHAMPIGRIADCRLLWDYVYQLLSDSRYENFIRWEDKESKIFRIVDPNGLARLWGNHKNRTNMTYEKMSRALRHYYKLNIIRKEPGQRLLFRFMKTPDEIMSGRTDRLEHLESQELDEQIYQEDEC

ETV5, sequence (P41161 whole entry): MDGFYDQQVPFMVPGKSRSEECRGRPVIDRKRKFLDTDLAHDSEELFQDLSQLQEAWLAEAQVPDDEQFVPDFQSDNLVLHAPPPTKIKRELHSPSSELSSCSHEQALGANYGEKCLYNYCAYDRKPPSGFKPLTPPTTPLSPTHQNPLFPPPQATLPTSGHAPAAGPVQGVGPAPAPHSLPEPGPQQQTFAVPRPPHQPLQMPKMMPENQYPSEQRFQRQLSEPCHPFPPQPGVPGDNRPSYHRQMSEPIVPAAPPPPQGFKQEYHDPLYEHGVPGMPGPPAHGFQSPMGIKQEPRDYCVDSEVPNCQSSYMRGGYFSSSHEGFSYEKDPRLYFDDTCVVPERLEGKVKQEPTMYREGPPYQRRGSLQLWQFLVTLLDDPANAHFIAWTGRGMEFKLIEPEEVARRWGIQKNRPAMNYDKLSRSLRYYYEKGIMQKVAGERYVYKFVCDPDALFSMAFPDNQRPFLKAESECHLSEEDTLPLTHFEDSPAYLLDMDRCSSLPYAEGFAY
ELF4, sequence (Q99607 whole entry): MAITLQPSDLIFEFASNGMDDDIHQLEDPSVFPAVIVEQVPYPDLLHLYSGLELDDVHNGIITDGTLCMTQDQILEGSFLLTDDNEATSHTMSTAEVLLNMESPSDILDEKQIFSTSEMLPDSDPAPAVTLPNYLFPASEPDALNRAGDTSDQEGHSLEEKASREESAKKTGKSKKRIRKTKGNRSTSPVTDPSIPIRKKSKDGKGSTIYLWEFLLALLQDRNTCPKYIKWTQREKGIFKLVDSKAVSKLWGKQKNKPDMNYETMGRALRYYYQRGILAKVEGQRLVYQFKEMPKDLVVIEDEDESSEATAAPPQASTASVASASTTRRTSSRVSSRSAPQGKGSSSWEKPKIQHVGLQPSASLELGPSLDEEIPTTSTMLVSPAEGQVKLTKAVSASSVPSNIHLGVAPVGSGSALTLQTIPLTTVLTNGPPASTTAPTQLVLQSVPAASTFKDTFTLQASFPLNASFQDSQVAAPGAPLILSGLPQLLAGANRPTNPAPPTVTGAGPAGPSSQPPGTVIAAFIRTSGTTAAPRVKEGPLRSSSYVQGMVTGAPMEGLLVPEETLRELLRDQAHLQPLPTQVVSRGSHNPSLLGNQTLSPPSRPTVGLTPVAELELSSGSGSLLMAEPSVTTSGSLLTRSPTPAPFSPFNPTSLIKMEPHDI
HSF1, sequence (Q00613 whole entry): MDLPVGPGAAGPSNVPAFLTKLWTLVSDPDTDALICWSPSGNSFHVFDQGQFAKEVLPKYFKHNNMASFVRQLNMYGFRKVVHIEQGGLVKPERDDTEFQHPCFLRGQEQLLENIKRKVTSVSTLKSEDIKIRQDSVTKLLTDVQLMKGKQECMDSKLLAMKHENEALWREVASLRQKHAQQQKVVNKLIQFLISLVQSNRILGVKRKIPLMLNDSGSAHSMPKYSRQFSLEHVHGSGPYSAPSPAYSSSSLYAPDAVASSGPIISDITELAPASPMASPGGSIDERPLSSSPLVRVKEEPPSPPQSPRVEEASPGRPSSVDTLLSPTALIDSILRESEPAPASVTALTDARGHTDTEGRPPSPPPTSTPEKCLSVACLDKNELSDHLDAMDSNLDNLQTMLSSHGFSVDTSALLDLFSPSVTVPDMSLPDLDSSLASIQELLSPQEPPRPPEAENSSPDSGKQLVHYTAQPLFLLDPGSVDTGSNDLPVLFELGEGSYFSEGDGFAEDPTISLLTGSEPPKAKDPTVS
CRX, sequence (O43186 whole entry): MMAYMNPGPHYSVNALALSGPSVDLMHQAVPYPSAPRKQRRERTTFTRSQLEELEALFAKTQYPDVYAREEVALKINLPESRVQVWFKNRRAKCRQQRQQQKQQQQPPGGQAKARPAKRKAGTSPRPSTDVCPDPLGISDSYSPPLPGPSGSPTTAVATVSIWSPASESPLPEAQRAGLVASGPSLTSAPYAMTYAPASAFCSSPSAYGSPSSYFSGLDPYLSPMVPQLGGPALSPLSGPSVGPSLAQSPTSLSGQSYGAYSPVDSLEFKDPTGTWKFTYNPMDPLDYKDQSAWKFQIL
ETV1, sequence (P50549 whole entry): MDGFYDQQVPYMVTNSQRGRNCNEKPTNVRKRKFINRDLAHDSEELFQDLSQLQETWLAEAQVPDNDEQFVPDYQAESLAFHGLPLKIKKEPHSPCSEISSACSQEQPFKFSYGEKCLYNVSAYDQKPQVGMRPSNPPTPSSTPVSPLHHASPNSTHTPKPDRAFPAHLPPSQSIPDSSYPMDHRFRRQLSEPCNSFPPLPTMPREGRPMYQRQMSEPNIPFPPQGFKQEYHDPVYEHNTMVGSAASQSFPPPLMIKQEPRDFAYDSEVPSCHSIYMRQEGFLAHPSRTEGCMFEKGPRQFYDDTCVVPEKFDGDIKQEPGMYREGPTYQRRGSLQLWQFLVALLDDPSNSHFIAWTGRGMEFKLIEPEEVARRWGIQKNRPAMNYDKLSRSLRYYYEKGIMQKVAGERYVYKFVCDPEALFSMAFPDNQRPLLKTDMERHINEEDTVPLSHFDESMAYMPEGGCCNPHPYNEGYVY

Take AATGCA: the binding signal in the assay with FEV was 1.31 fold enrichment (6-mer frequency, TF over GST control); with ETV5, 1.29 fold enrichment (6-mer frequency, TF over GST control); in the assay with HSF1 it was 1.11 fold enrichment (6-mer frequency, TF over GST control); with SPIC, 1.28 fold enrichment (6-mer frequency, TF over GST control); with ELF4 it was 1.3 fold enrichment (6-mer frequency, TF over GST control); in the assay with ELK4 it was 1.31 fold enrichment (6-mer frequency, TF over GST control). For the same sequence, the binding signal was 1.25 fold enrichment (6-mer frequency, TF over GST control) with ETV2; 1.33 fold enrichment (6-mer frequency, TF over GST control) in the assay with ELF3; 1.14 fold enrichment (6-mer frequency, TF over GST control) with CRX; 1.25 fold enrichment (6-mer frequency, TF over GST control) in the assay with ETV1; 1.3 fold enrichment (6-mer frequency, TF over GST control) in the assay with ERF; 1.28 fold enrichment (6-mer frequency, TF over GST control) with ETV3L. In addition, the binding signal in the assay with ETS2 was 1.28 fold enrichment (6-mer frequency, TF over GST control); in the assay with SPDEF, 1.23 fold enrichment (6-mer frequency, TF over GST control); with ETV7, 1.3 fold enrichment (6-mer frequency, TF over GST control); with ELF5, 1.31 fold enrichment (6-mer frequency, TF over GST control); with ETV3, 1.25 fold enrichment (6-mer frequency, TF over GST control); with ETV6, 1.37 fold enrichment (6-mer frequency, TF over GST control).
